Data on 17 compounds can be found in PubChem BioAssay (EPA / NIEHS).

Assay [1] in a line: APR_HepG2_CellCycleArrest_24hr: Apredica 24-hour HepG2 Assay for Cell Cycle Arrest (AID 2282905).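 Note: cell cycle arrest scored as ratio of 2N to 4N nuclear DNA content.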 The conditions noted are these: imaging, actives raise or lower the signal. In short, it runs like this:
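HepG2 cells were exposed to compounds at 0.39–200 uM (ten concentrations, duplicate) in 0.5% v/v DMSO for 24 hr. After formaldehyde fixation and Triton permeabilization, Hoechst 33342-stained nuclei were imaged at 20x; DNA content was quantified, with bidirectional fitting against DMSO.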

Assay [2] in a line: APR_HepG2_StressKinase_1hr: Apredica 1-hour HepG2 Assay for Stress Kinase (AID 2282906). The settings on record: HepG2 stress kinase (phospho-c-Jun) imaging, actives raise or lower the signal. In short, it runs like this:
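HepG2 cells dosed 0.39-200 uM (0.5% DMSO) for 1 h, then formaldehyde-fixed. Stress kinase read by phospho-c-Jun immunofluorescence using high-content imaging; bidirectional fit vs DMSO.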

Assay [3] in a line: APR_HepG2_NuclearSize_24hr: Apredica 24-hour HepG2 Assay for Nuclear Size (AID 2282907). The settings on record: high-content imaging, actives raise or lower the signal. In short, it runs like this: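 HepG2 human liver cells were exposed for 24 hr to compounds at 0.39–200 uM (ten concentrations, duplicate) in 0.5% v/v DMSO. They were then formaldehyde-fixed, Triton-permeabilized and Hoechst 33342-stained, and nuclear diameter was imaged at 20x. Bidirectional fits were made against DMSO.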

A short description of assay [4]: APR_HepG2_CellLoss_24hr: Apredica 24-hour HepG2 Assay for Cell Loss (AID 2282908).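 For AC50: fit in both directions so a hit may be cell loss or gain.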 The conditions noted are these: high-content imaging. Summed up:
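Compounds were tested at 0.39–200 uM in duplicate with 0.5% v/v DMSO final. Cells were then fixed in 3.7% formaldehyde, Hoechst 33342 nuclei were imaged at 20x by HCS, and cell number was fitted bidirectionally against DMSO.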

A short description of assay [5]: APR_HepG2_MicrotubuleCSK_24hr: Apredica 24-hour HepG2 Assay for Microtubule CSK Stabilty (AID 2282909). The settings on record: HepG2 microtubule cytoskeleton imaging, actives raise or lower the signal. Summed up: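 HepG2 cells exposed 24 h to compounds at 0.39–200 uM (duplicate, 0.5% v/v DMSO final), then fixed, permeabilized and immunostained for alpha-tubulin with Hoechst 33342. Cytoskeleton imaged at 20x; bidirectional fit versus DMSO baseline.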

A short description of assay [6]: APR_HepG2_MitoticArrest_24hr: Apredica 24-hour HepG2 Assay for Mitotic Arrest (AID 2282910). The settings on record: high-content imaging, actives raise or lower the signal. Summed up: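 HepG2 human liver cells were exposed to compounds at 0.39–200 uM (10 concentrations, duplicate) in 0.5% v/v DMSO for 24 hr, then fixed and immunostained for phospho-histone H3 with Hoechst 33342. Mitotic arrest came from HCS fluorescent imaging, fitted bidirectionally against DMSO.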

Assay [7] in a line: APR_HepG2_MitoMembPot_24hr: Apredica 24-hour HepG2 Assay for Mitochondrial Membrane Potential (AID 2282911). The settings on record: imaging, actives raise or lower the signal. In short, it runs like this: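 HepG2 human liver cells were exposed 24 hr to compounds at 0.39–200 uM (final DMSO 0.5% v/v) in duplicate. MitoTracker Red CMXRos (250 nM, 30 min) was loaded before formaldehyde fixation; fluorescence was imaged by ArrayScan HCS and fitted bidirectionally versus DMSO.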

Assay [8] in a line: APR_HepG2_MitoMass_24hr: Apredica 24-hour HepG2 Assay for Mitochondrial Mass (AID 2282912). The conditions noted are these: high-content imaging, actives raise or lower the signal. In short, it runs like this: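 Human HepG2 liver cells were exposed for 24 hr to compounds at 0.39–200 uM (duplicates, 0.5% v/v DMSO final). They were stained live with 250 nM MitoTracker Red CMXRos for 30 min, fixed in 3.7% formaldehyde, and imaged by HCS fluorescence; signals were fitted bidirectionally against DMSO.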

Assay [9] is described as follows: APR_HepG2_p53Act_24hr: Apredica 24-hour HepG2 Assay for p53 Activation (AID 2282913).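 Note: p53 protein immunofluorescence averaged per cell in HepG2 with Hoechst nuclei.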 The settings on record: high-content imaging, actives raise or lower the signal. Summed up:
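HepG2 cells exposed 24 hr to compounds at 0.39–200 uM (10 concentrations, duplicate), final DMSO 0.5% v/v. After formaldehyde fixation and Triton permeabilization, p53 was immunolabeled (sheep anti-p53, Cy5 secondary) with Hoechst 33342 nuclear counterstain, then imaged by high-content fluorescence microscopy.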

Assay [10] can be described thus: APR_HepG2_CellCycleArrest_72hr: Apredica 72-hour HepG2 Assay for Cell Cycle Arrest (AID 2282914). The settings on record: high-content imaging, actives raise or lower the signal. Summed up: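 HepG2 cells were exposed to compounds at 0.39–200 uM (0.5% v/v DMSO final, duplicates) for 72 hr, fixed in 3.7% formaldehyde, permeabilized and stained with Hoechst 33342. Nuclear DNA content was quantified by high-content imaging; gain or loss of signal was fitted bidirectionally against DMSO.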

Active and inactive are the calls of the source. Rule for the calls: active = hit-call score of the fitted dose curve at least 0.9, where 1 is the maximum; inactive = score below 0.9.

With `CCNP(=S)(OC)O/C(C)=C/C(=O)OC(C)C` (configuration not stated), the compound was classed as inactive in assay [1], in [2], in assay [3], in [4], in [5] and in assay [6]. The compound was called inactive in assay [7], in [8], in [9] and in [10].

For the compound `CS(=O)(=O)c1cc(C(F)(F)F)ccc1C(=O)c1cnoc1C1CC1`, the call in assay [1], in assay [2], in [3], in [4], in assay [5] and in [6] was inactive. Further, the compound was classed as inactive in [7], in [8], in assay [9] and in assay [10].

As to `COc1cc(OC)nc(NC(=O)NS(=O)(=O)c2ncccc2OCC(F)(F)F)n1`, the compound was called inactive in assay [1], in assay [2], in [3], in assay [4], in assay [5] and in [6]. Besides, the outcome in assay [7], in [8], in assay [9] and in assay [10] was inactive.

Consider `COC(=O)NS(=O)(=O)c1ccc(N)cc1`, for which the call in [1], in assay [2], in [3], in assay [4], in assay [5] and in [6] was inactive. Moreover, the outcome in assay [7], in [8], in [9] and in assay [10] was inactive.

In the case of `COP(=S)(OC)Oc1ccc([N+](=O)[O-])c(C)c1`, the call in assay [1], in assay [2], in assay [3], in assay [4], in assay [5] and in assay [6] was inactive. For the same compound, the outcome in assay [7], in [8] and in assay [9] was inactive.

Consider `COC(=O)NC(=S)Nc1ccccc1NC(=S)NC(=O)OC`, for which the outcome in assay [1], in assay [2], in [3], in [4], in assay [6] and in [8] was inactive. In assay [9], the call was inactive. Also, the AC50 in assay [5] was 28.6 µM (active); in assay [7] it was 26 µM (active); in assay [10], 100 µM (active).

As to `CCN(CC)C(=O)C(C)Oc1cccc2ccccc12` (configuration not stated), the result in assay [1], in assay [2], in assay [3], in [4], in assay [5] and in assay [6] was inactive. Moreover, the call in assay [7], in assay [8] and in assay [9] was inactive.

Take `CCOc1nc(F)cc2nc(S(=O)(=O)Nc3c(Cl)cccc3Cl)nn12`: the call in assay [1], in [2], in [3], in [4], in assay [5] and in assay [6] was inactive. For the same compound, the call in [7], in assay [8], in [9] and in assay [10] was inactive.

For the compound `COCc1cnc(C2=NC(C)(C(C)C)C(=O)N2)c(C(=O)O)c1` (configuration not stated), the result in [1], in [2], in assay [3], in assay [4], in assay [5] and in assay [6] was inactive. For the same compound, the result in assay [8] was inactive.

In the case of `CCCCC(O)(Cn1cncn1)c1ccc(Cl)cc1Cl` (configuration not stated), the compound was called inactive in [1], in assay [2], in assay [3], in assay [6], in assay [7] and in assay [8]. In addition, the AC50 is 88 µM (active) in assay [4], 103 µM (active) in [5] and 105 µM (active) in assay [9].

`N#CN=C1SCCN1Cc1ccc(Cl)nc1`: the compound was called inactive in assay [1], in assay [2], in [3], in assay [4], in assay [5] and in assay [6]. Further, the result in assay [7], in assay [8] and in assay [9] was inactive.

`CNC(=O)Oc1cccc2ccccc12`: the outcome in assay [1], in [2], in assay [3], in assay [5], in [6] and in assay [7] was inactive. Besides, the outcome in assay [8], in [9] and in assay [10] was inactive. Moreover, the half-maximal activity concentration (AC50) in [4] was 50.5 µM (active).

As to `O=C(O)c1c(Cl)ccc2cc(Cl)cnc12`, the outcome in assay [1], in [2], in [3], in assay [4], in assay [5] and in assay [6] was inactive. For the same compound, the outcome in assay [7] and in assay [8] was inactive.

Consider `CC(C)N1C(=O)c2ccccc2NS1(=O)=O`, for which the call in assay [1], in [2], in assay [3], in assay [4], in [5] and in assay [6] was inactive. The result in assay [8] and in [9] was inactive.

As for `O=P(O)(O)CCCl`, the outcome in assay [1], in assay [2], in assay [3], in assay [4], in [5] and in assay [6] was inactive. Moreover, the compound was called inactive in assay [7], in assay [8] and in assay [9].

Regarding `Nc1c(Cl)c(Cl)nc(C(=O)O)c1Cl`, the result in assay [1], in assay [2], in assay [3], in [4], in [5] and in [6] was inactive. Further, the call in [7], in [8], in assay [9] and in [10] was inactive.

Consider `CNC(=O)N(C)c1nnc(C(C)(C)C)s1`, for which the result in assay [1], in assay [2], in assay [3], in assay [4], in assay [5] and in [6] was inactive. Besides, the call in assay [7], in assay [8] and in [9] was inactive.

By AC50 is commonly meant the midpoint of the concentration-response curve, whichever way the signal moves.
